Data as given in PubChem BioAssay (Tox21).
Values joined by “and” are separate entries in the source; they are usually repeats but may differ in a detail not shown here. Equal values may be shown once. Records with an inconclusive call do not appear. Where a call stands in place of a potency, no number is given. Active and inactive are the calls of the source. Unless noted, the call rests on the fitted dose curve; in most records, active means well fitted curve in the direction sought with a large enough effect in the repeat runs; inconclusive means weak or mixed curves; inactive means no such curve, though single readings can be large; an effect the other way counts as inactive or inconclusive.

How the values were obtained:
[1] = qHTS assay to identify aromatase inhibitors - cell viability counter screen (AID 743084);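 further: cells stimulated with testosterone during compound exposure; nearly all actives have a fitted effect of over 55% in size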; further: potency means the concentration at half of the fitted maximal effect
[2] = qHTS assay to identify small molecule that activate the aryl hydrocarbon receptor (AhR) signaling pathway - cell viability counter screen (AID 743086); further: nearly all actives have a fitted effect of over 45% in size; further: potency means the concentration at half of the fitted maximal effect
Outline: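 Cytotoxicity counter screen: CellTiter-Fluor signal (30 min, 37 C) in 4000 HepG2 cells/well carrying the DRE-luciferase reporter, following 24 h compound exposure at 37 C.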

[3] = target: Peroxisome proliferator-activated receptor gamma (Homo sapiens) (UniProt P37231); assay: qHTS assay to identify small molecule agonists of the peroxisome proliferator-activated receptor gamma (PPARg) signaling pathway (AID 743094; active means well fitted activation curve with a large enough effect in the signal ratio in the repeat runs, not every such curve was filed as active; the % refers to the signal ratio)
Peroxisome proliferator-activated receptor gamma (Homo sapiens), sequence (P37231 whole entry, looked up): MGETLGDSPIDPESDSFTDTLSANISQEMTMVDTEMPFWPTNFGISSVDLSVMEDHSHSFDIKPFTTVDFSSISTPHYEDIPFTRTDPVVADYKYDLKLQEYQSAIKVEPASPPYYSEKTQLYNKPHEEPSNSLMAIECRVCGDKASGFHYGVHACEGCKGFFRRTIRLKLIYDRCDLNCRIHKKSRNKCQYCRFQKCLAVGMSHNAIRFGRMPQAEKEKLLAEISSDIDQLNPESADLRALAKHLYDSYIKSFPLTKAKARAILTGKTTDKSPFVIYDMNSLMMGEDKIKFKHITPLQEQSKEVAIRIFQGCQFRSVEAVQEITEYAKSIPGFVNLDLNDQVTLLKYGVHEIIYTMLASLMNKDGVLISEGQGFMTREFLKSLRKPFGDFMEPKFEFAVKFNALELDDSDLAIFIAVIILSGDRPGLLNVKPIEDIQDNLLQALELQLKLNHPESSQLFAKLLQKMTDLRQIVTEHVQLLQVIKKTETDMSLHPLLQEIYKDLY
Outline: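 Fluorescence-based beta-lactamase readout in HEK293H PPARg UAS-bla cells after 17 h compound exposure (37C) and 1 h B/G FRET substrate incubation at room temperature.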

[4] = target: Peroxisome proliferator-activated receptor gamma (Homo sapiens) (UniProt P37231); assay: qHTS assay to identify small molecule antagonists of the peroxisome proliferator-activated receptor gamma (PPARg) signaling pathway (AID 743191; calls by dose curve; further: nearly all actives have a fitted effect of over 30% in size; further: potency means the concentration at half of the fitted maximal effect)
Outline: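 Beta-lactamase reporter under UAS control in HEK293H PPARg-bla cells; compound treatment 17 h at 37C. Read-out: fluorescence intensity after 1 h room-temperature incubation with LiveBLAzer B/G FRET substrate.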

[5] = qHTS assay to identify small molecule antagonists of the peroxisome proliferator-activated receptor gamma (PPARg) signaling pathway - cell viability counter screen (AID 743194); details: Potency: co-treated with 50 nM rosiglitazone unless noted; further: nearly all actives have a fitted effect of over 55% in size; further: potency means the concentration at half of the fitted maximal effect
Outline: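 Viability was measured as CellTiter-Glo luminescence in GeneBLAzer PPARg UAS-bla HEK293H cells. These cells had been exposed 17 h at 37 C to compounds together with rosiglitazone at 50 nM final, with the beta-lactamase readout taken in the same wells.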

[6] = qHTS assay for small molecule agonists of the antioxidant response element (ARE) signaling pathway (AID 743202; active means well fitted activation curve with a large enough effect in the signal ratio in the repeat runs, not every such curve was filed as active; the % refers to the signal ratio)
Outline: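 After 16 hours of compound treatment at 37 C, HepG2 cells with a stably integrated ARE-driven beta-lactamase reporter were loaded 2 hours at room temperature with LiveBLAzer B/G FRET substrate and fluorescence intensity measured.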

[7] = qHTS assay for small molecule agonists of the antioxidant response element (ARE) signaling pathway - cell viability counter screen (AID 743203; calls by dose curve; further: nearly all actives have a fitted effect of over 55% in size; further: potency means the concentration at half of the fitted maximal effect)
Outline: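 Parallel cytotoxicity read-out for the ARE-bla screen: HepG2 reporter cells, 16 hrs with compounds, then CellTiter-Glo luminescence.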

[8] = qHTS assay for small molecule activators of the heat shock response signaling pathway - cell viability counter screen (AID 743209); further: nearly all actives have a fitted effect of over 50% in size; further: potency means the concentration at half of the fitted maximal effect
Outline: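 To flag cytotoxic compounds, HSE-bla HeLa cells plated at 1500 cells/well were dosed for 5 h at 37 C, followed by the reporter FRET read and then CellTiter-Glo, with luminescence recorded 30 min after reagent addition.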

[9] = target: Peroxisome proliferator-activated receptor delta (Homo sapiens) (UniProt Q03181); assay: qHTS assay to identify small molecule agonists of the peroxisome proliferator-activated receptor delta (PPARd) signaling pathway (AID 743212; calls by dose curve;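 further: HEK293H cells with PPARd UAS beta-lactamase reporter GeneBLAzer system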)
Peroxisome proliferator-activated receptor delta (Homo sapiens), sequence (Q03181 whole entry, looked up): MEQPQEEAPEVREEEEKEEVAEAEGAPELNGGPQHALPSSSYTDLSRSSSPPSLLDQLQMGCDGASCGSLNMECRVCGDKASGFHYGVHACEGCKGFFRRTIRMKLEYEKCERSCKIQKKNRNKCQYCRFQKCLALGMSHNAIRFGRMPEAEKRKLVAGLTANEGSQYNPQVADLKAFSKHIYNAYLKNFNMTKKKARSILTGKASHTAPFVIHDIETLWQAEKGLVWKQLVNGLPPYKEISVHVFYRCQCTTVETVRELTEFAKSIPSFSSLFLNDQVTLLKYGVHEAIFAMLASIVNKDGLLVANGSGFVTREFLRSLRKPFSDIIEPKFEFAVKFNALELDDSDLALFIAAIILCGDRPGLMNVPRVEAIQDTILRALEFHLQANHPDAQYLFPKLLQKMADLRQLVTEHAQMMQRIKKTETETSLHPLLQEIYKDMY
Outline: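 Beta-lactamase reporter readout: a ratiometric FRET signal from the LiveBLAzer substrate after 2 h at room temperature. Compound exposure at 37 °C in PPARδ-bla HEK293H cells driven by an upstream activator sequence.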

[10] = target: Peroxisome proliferator-activated receptor delta (Homo sapiens) (UniProt Q03181); assay: qHTS assay to identify small molecule antagonists of the peroxisome proliferator-activated receptor delta (PPARd) signaling pathway (AID 743215; active means well fitted inhibition curve with a large enough effect in the signal ratio in the repeat runs, not every such curve was filed as active; the % refers to the signal ratio;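 further: cells stimulated with agonist L165041 at 300 nM final during compound exposure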; further: potency means the concentration at half of the fitted maximal effect)
Outline: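 Screen format: qHTS, antagonist mode. HEK293H PPARd-bla cells received compound and 300 nM L165041 (final), 17 h, 37 C. Beta-lactamase detected via FRET substrate fluorescence, 2 h, room temperature.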

[11] = target: Bile acid receptor (Homo sapiens) (UniProt Q96RI1); assay: qHTS assay to identify small molecule antagonists of the farnesoid-X-receptor (FXR) signaling pathway (AID 743217; active means well fitted inhibition curve with a large enough effect in the signal ratio in the repeat runs, not every such curve was filed as active; the % refers to the signal ratio)
Bile acid receptor (Homo sapiens), sequence (Q96RI1 whole entry, looked up): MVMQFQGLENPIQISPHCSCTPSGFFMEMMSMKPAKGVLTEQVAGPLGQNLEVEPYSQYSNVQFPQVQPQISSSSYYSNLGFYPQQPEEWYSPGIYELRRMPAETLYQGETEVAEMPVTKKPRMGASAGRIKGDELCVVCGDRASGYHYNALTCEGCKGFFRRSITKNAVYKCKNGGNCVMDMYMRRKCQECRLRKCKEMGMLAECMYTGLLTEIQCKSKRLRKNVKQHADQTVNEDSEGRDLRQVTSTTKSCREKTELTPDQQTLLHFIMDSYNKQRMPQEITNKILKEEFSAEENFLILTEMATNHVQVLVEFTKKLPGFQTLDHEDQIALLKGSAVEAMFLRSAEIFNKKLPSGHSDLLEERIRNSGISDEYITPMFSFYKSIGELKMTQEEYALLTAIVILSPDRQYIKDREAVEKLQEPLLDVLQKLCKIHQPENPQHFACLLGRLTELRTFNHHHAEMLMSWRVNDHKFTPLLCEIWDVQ
Outline: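 Quantitative HTS, beta-lactamase reporter format: FXR-UAS-bla HEK 293T cells co-treated 16 h at 37 °C with compounds and 50 uM final chenodeoxycholic acid, then read by B/G FRET fluorescence.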

[12] = qHTS assay to identify small molecule agonists of the farnesoid-X-receptor (FXR) signaling pathway - cell viability counter screen (AID 743218); further: nearly all actives have a fitted effect of over 45% in size; further: potency means the concentration at half of the fitted maximal effect
Outline: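 Same-well cytotoxicity check on FXR-UAS-bla HEK 293T cells: 5 h attachment, 16 h compound at 37 C, CellTiter-Glo luminescence read at room temperature after 30 min.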

[13] = target: Bile acid receptor (Homo sapiens) (UniProt Q96RI1); assay: qHTS assay to identify small molecule agonists of the farnesoid-X-receptor (FXR) signaling pathway (AID 743220; active means well fitted activation curve with a large enough effect in the signal ratio in the repeat runs, not every such curve was filed as active; the % refers to the signal ratio)
Outline: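 FXR-UAS-bla HEK 293T cells carrying a UAS-driven beta-lactamase reporter were plated for 5 h at 37C/5% CO2, then exposed to DMSO-dissolved Tox21 10K compounds for 16 h at 37C. A LiveBLAzer B/G FRET substrate was loaded for 2 h at room temperature before fluorescence reading.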

[14] = qHTS assay to identify small molecule antagonists of the farnesoid-X-receptor (FXR) signaling pathway - cell viability counter screen (AID 743221; active means well fitted cell-killing curve with a large enough effect in the repeat runs, not every such curve was filed as active; further: nearly all actives have a fitted effect of over 50% in size; further: potency means the concentration at half of the fitted maximal effect)
Outline: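 Cytotoxicity is taken from ATP luminescence (CellTiter-Glo, 30 min, room temperature) in FXR-bla HEK 293T cells previously incubated 16 h at 37 C with compound and chenodeoxycholic acid at 50 uM final.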

[15] = target: Vitamin D3 receptor (Homo sapiens) (UniProt P11473); assay: qHTS assay to identify small molecule agonists of the vitamin D receptor (VDR) signaling pathway (AID 743222; calls by dose curve)
Vitamin D3 receptor (Homo sapiens), sequence (P11473 whole entry, looked up): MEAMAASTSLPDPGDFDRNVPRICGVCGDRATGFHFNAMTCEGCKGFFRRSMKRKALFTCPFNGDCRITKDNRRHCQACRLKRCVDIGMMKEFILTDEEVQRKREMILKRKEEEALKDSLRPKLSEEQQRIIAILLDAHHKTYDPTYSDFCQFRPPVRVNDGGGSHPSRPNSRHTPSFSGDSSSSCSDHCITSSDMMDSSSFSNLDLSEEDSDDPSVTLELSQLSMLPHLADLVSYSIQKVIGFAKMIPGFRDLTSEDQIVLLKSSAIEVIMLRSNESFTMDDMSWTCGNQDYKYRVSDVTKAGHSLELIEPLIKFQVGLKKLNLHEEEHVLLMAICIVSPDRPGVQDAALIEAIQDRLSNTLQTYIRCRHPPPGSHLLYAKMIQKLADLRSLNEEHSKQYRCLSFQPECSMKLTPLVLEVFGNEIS
Outline: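 Using LiveBLAzer B/G FRET detection, agonism was scored in VDR-bla cells exposed overnight (16 h, 37C) to DMSO-dissolved compounds; substrate incubation was 2 h at room temperature.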

[16] = qHTS assay for small molecule activators of the heat shock response signaling pathway (AID 743210; active means well fitted activation curve with a large enough effect in the signal ratio in the repeat runs, with a control signal flat, not every such curve was filed as active; the % refers to the signal ratio; further: series mostly up to about 63 µM)
Outline: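 Compound exposure lasted 5 h at 37 C in HeLa cells carrying a heat-shock-element-driven beta-lactamase reporter. Read-out: fluorescence intensity after 2.5 h room-temperature loading with LiveBLAzer B/G FRET substrate.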

[17] = qHTS assay to identify small molecule agonists of the peroxisome proliferator-activated receptor delta (PPARd) signaling pathway - cell viability counter screen (AID 743211); further: nearly all actives have a fitted effect of over 55% in size; further: potency means the concentration at half of the fitted maximal effect
Outline: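 Tox21 library compounds, delivered in DMSO, were incubated 17 h with PPARd-bla HEK293H cells; cytotoxicity was taken from CellTiter-Glo luminescence read 30 min after reagent addition.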

[18] = qHTS assay to identify small molecule antagonists of the peroxisome proliferator-activated receptor delta (PPARd) signaling pathway - cell viability counter screen (AID 743213); further: nearly all actives have a fitted effect of over 50% in size; further: potency means the concentration at half of the fitted maximal effect
Outline: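 CellTiter-Glo was added to PPARd-bla HEK293H wells following 17 h compound treatment in the presence of 300 nM L165041. Luminescence was recorded after 30 min at room temperature.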

[19] = target: Vitamin D3 receptor (Homo sapiens) (UniProt P11473); assay: qHTS assay to identify small molecule antagonists of the vitamin D receptor (VDR) signaling pathway (AID 743223; active means well fitted inhibition curve with a large enough effect in the signal ratio in the repeat runs, not every such curve was filed as active; the % refers to the signal ratio; further: potency means the concentration at half of the fitted maximal effect)
Outline: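 Quantitative HTS in VDR-bla reporter cells stimulated with 1alpha,25-dihydroxyvitamin D3, 3 nM final. Compound exposure 16 h, 37C, 5% CO2. Read-out: beta-lactamase FRET substrate fluorescence, 2 h RT.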

[20] = target: Aryl hydrocarbon receptor (Homo sapiens) (UniProt P35869); assay: qHTS assay to identify small molecule that activate the aryl hydrocarbon receptor (AhR) signaling pathway (AID 743085);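 further: HG2L7.5c1 human HepG2 liver cells with stably integrated DRE-driven firefly reporter; series mostly up to about 70 µM; nearly all actives have a fitted effect of over 15% in size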
Aryl hydrocarbon receptor (Homo sapiens), sequence (P35869 whole entry, looked up): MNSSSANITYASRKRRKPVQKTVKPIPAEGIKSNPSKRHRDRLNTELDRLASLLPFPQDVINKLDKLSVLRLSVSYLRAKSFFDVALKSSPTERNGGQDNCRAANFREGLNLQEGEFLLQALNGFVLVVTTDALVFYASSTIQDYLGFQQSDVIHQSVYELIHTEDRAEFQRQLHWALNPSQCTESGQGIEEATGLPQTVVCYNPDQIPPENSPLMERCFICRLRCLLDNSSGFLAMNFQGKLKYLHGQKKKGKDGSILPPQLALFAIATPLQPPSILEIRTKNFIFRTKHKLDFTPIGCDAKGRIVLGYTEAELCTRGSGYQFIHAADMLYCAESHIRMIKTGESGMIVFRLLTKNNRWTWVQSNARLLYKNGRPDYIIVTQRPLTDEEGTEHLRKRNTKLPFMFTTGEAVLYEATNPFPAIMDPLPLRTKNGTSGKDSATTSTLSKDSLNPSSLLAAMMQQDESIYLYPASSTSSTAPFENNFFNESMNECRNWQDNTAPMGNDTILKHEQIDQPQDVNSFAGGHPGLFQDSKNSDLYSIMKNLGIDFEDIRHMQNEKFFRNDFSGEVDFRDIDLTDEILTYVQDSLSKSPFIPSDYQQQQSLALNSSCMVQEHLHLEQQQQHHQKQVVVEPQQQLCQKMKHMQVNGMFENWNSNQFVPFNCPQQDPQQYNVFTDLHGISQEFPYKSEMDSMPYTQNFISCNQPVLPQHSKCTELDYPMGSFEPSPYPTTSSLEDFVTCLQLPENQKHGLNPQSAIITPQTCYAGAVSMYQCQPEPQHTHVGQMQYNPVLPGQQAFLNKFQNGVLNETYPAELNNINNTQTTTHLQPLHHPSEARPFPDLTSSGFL
Outline: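 A multiplexed format paired cell viability (CellTiter-Fluor fluorescence) with AhR-dependent luciferase output (ONE-Glo luminescence) in the same wells of HepG2 DRE-luc cells after 24 h compound exposure at 37C.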

SMILES	Potency [1]	Potency [2]	Potency [3]	Potency [4]	Potency [5]	Potency [6]	Potency [7]	Potency [8]	Potency [9]	Potency [10]	Potency [11]	Potency [12]	Potency [13]	Potency [14]	Potency [15]	Potency [16]	Potency [17]	Potency [18]	Potency [19]	Potency [20]
ClC(Cl)C(Cl)(Cl)Cl	inactive	inactive	inactive	inactive	inactive	inactive	inactive	inactive	inactive	inactive	inactive	inactive	inactive	inactive	inactive	–	–	–	–	–
CCN(CC)C(=O)N[C@@H]1C=C2c3cccc4[nH]cc(c34)C[C@@H]2N(C)C1	inactive	inactive	inactive	inactive	inactive	inactive	inactive	inactive	–	–	–	–	inactive	inactive	inactive	inactive	–	–	–	–
COc1ccc2c3c1O[C@H]1[C@H](O)CC[C@H]4[C@@H](C2)N(C)CC[C@@]341	inactive	inactive	inactive	inactive	inactive	–	inactive	–	inactive	inactive	–	inactive	–	inactive	–	–	inactive	inactive	–	–
CNC(C)(C)Cc1ccccc1	inactive	inactive	inactive	inactive	inactive	inactive	inactive	inactive	inactive	inactive	–	inactive	–	inactive	inactive	inactive	inactive	–	inactive	–
[O]=[Cr](=[O])([OH])[O][Cr](=[O])(=[O])[OH]	inactive	–	–	–	3.93 µM (active) and 7.74 µM (active)	–	21.9 µM (active) and 30.6 µM (active)	39.3 µM (active) and 43.6 µM (active)	–	–	–	27.5 µM (active)	–	19.7 µM (active) and 24.5 µM (active)	inactive	–	22.1 µM (active) and 27.5 µM (active)	7.83 µM (active) and 21.8 µM (active)	–	inactive
O=C(Nc1ccc(F)cc1F)c1cccnc1Oc1cccc(C(F)(F)F)c1	inactive	inactive	inactive	–	inactive	–	inactive	inactive	inactive	inactive	–	inactive	–	inactive	inactive	–	–	inactive	inactive	–
Fc1ccc(C(OCCN2CCN(CCCc3ccccc3)CC2)c2ccc(F)cc2)cc1	26.6 µM (active)	–	–	–	16.8 µM (active)	–	29.8 µM (active)	–	–	29.8 µM (active)	–	–	–	–	–	–	16.8 µM (active)	26.6 µM (active)	–	inactive
NC(=O)C(Cl)Cl	inactive	inactive	–	inactive	inactive	inactive	inactive	inactive	inactive	–	–	inactive	–	inactive	–	inactive	inactive	inactive	–	–
CCCN	inactive	inactive	inactive	inactive	inactive	inactive	inactive	inactive	–	–	–	–	–	inactive	–	inactive	–	inactive	–	–
OCC(Br)CBr (stereo not given)	inactive	inactive	–	inactive	inactive	inactive	inactive	inactive	inactive	inactive	inactive	inactive	inactive	inactive	inactive	inactive	inactive	–	inactive	–
CC(C)N(C(=O)CCl)c1ccccc1	24.3 µM (active)	38.6 µM (active) and 68.6 µM (active)	–	3.89 µM (active) and 3.47 µM (active)	49 µM (active) and 27.5 µM (active)	–	6.86 µM (active) and 3.86 µM (active)	12.3 µM (active) and 5.49 µM (active)	–	–	–	–	–	inactive	inactive	–	49 µM (active) and 43.6 µM (active)	–	–	–
O=C1C2(Cl)C3(Cl)C4(Cl)C(Cl)(Cl)C5(Cl)C3(Cl)C1(Cl)C5(Cl)C24Cl (stereo not given)	26.9 µM (active) and 52.2 µM (active)	–	–	–	38.3 µM (active)	–	67.5 µM (active) and 58.5 µM (active)	48.2 µM (active)	inactive	–	–	–	–	54 µM (active)	inactive	–	48.2 µM (active) and 46.9 µM (active)	54 µM (active)	54 µM (active)	inactive
Oc1ccc2[nH]cc(CCCCN3CC=C(c4ccccc4)CC3)c2c1	inactive	–	–	–	–	–	inactive	inactive	–	–	inactive	–	–	inactive	–	–	–	–	–	inactive
COCCC#N	inactive	inactive	–	–	inactive	inactive	inactive	inactive	–	inactive	–	inactive	–	inactive	inactive	inactive	inactive	inactive	inactive	–
CNC(=O)CSP(=O)(OC)OC	inactive	inactive	inactive	–	inactive	–	inactive	inactive	–	inactive	inactive	inactive	–	inactive	–	inactive	inactive	–	–	–
CC(C)=CCN1CC[C@@]2(C)c3cc(O)ccc3C[C@@H]1[C@@H]2C	inactive	inactive	inactive	inactive	inactive	inactive	inactive	inactive	inactive	inactive	–	–	–	inactive	inactive	–	–	inactive	inactive	–
CCC[CH2][Sn]([CH2]CCC)([O]C(C)=O)[O]C(C)=O	13.8 µM (active)	–	–	–	2.78 µM (active)	–	6.17 µM (active)	–	–	19.7 µM (active)	–	11.1 µM (active)	–	17.5 µM (active)	–	–	–	–	–	inactive
Brc1ccc(Oc2ccc(Br)cc2Br)c(Br)c1	inactive	inactive	inactive	inactive	inactive	inactive	–	–	–	–	–	–	inactive	inactive	inactive	–	43.7 µM (active)	inactive	–	–
